This passage reports sensor-assay potency score (higher = more potent) results from the OligoGym collection.
Further: reference of the scale not given here.

The first assay deals with RILPL1. The experiment in a line: pooled miR-30 sensor sort-seq; sequence = guide strand. The note with it: shRNA.
TCATCTATTAGAAACAGTGATA displayed a sensor-assay potency score (higher = more potent) of -1.01.
On to TTTGGCTTAAAGAAGCTTGTGT, for which the sensor-assay potency score (higher = more potent) was determined as 0.806.
The same measure, in the same setting: as for TATTCGGTTTTCCTCTTCCATT, the figure is -1.63; as for TAAATAAACATTTCTTTAGAGT, -1.18; as for TGAGAAGTTGACATCCTTGTGG, 0.201.
Same read-out and setting: to TCCTGCAGCAAGAACACCTTGG belongs -0.555; to TTAGAAACAGTGATAGCCCTGG, 0.299.
TTGTTTGTCCACCACCTCCTTC showed a sensor-assay potency score (higher = more potent) of -0.987.
The same measure, in the same setting: to TTGCGCTCCTTCTCGATGCGGT belongs -0.346; to TTGGCGCGGATCTCGTCGCGTT, -1.09; to TTGGACTTGAGCTCGTTCCTCT, -0.104.
Same read-out and setting: as for TTCAGGGTGCATCTGCACCGAG, the figure is -0.831.

For the next assay, the target named is RIMKLA. The assay is described as above. The following applies: shRNA.
Sequence TAGTCCTCGCGGATGCGCCGGT yielded a sensor-assay potency score (higher = more potent) of -0.762.
Still for that read-out and setting: to TTTCACTAGAGGTAGACCCACT belongs -0.539; to TAGCATTTGCCTCACACACCAC, -0.761; to TCACTGTCTGACTGCACTGAGG, -1.83.
Regarding AAGCATAGAGCCTATGACCTGG, the sensor-assay potency score (higher = more potent) is 0.485.
Same read-out and setting: as for TGTCTGACTGCACTGAGGGTGT, the figure is -0.858; as for TCACACACCACAAAGGAGCCAT, 0.0799; as for TAGGAAGCCAACATTAGCATTT, -1.24.
On to TTGATGGTATAGACGCTCTCTG, for which the sensor-assay potency score (higher = more potent) was -0.814.
The same measure, in the same setting: as for TTGGACTCGACAGTCCTGGGAG, the figure is 0.0465; as for ATCAATGCCACAGAAGTCCATG, -1.18.
Same read-out and setting: to TAATGTTGTAGCCAGGTTCGGG belongs -0.494.

A further assay has as its target RIN3. The assay is described as above. The note with it: shRNA.
As to TGTTTTGATGAGCTTCTCCAGG, the sensor-assay potency score (higher = more potent) was -1.05.
The same measure, in the same setting: to ATCTCCTGCAGCATCTCCGTGC belongs -0.98; to TTGCCAACAACTGGAACCGGAC, -1.3; to TGTCTAGCTGCTTCTTGCCGGG, -0.191.
Still for that read-out and setting: as for TAACTGGTTCTCCTTGAGCTGC, the figure is -1.24.
On the same count and under the same terms, as for TTTGATGAGCTTCTCCAGGATG, the figure is -0.966.
Consider TAAGTCTCTACTGACACAGTAG, for which the sensor-assay potency score (higher = more potent) was -0.266.
On the same count and under the same terms, as for TTGAGCTGGGTCATCATGGTGC, the figure is 0.23; as for TTTGCCAACAACTGGAACCGGA, -0.35; as for TAGATGAGTTTGCAGGTCTTGA, -0.805.
Still for that read-out and setting: as for TATTCGAGCACCTCGGCCGAGC, the figure is -1.09.
Sequence TTCCTTAATGGTGTATTCGAGC had a sensor-assay potency score (higher = more potent) of -0.939.

The target of a further assay is RIT1. The description is as above. The following applies: shRNA.
TACACCACCAGCACCCAGCATC had a sensor-assay potency score (higher = more potent) of -0.912.
The same measure, in the same setting: as for TTATAAGCATCTTCAATGGTGG, the figure is -0.101.
Still for that read-out and setting: as for TTGGTGACCTGTCTTAGCTGTT, the figure is -0.52; as for TTGAGGTCTGACTTGTTTCCCA, -0.117.
